# hNpr1 antagonist = human Npr1 receptor antagonism. P16066. HEK293 hNpr1 GloSensor cGMP, ANP-stimulated luminescence. Potency, µM (series often up to 46.3 µM), inactives show at the highest dose activity change, negative = inhibition, most hits filed as inhibitors. actives 1.6% (n = 76,000). AID 1347048; calls by dose curve; also: nearly all actives have a fitted effect of over 60% in size
#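 HEK293 cells stably expressing human Npr1 and cGMP GloSensor pGS-40F, loaded 2 h with 2% GloSensor reagent, given compound 30 min at room temperature. Luminescence read before and 20 min after 0.1 nM hNppA.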
# Luciferase inh = Photinus pyralis luciferase inhibition; P08659; purified P. pyralis luciferase, luminescence, biochemical; Potency, µM (titrated, usually from 115 µM), most hits filed as inhibitors; actives 2.5% (n = 76,000); also: nearly all actives have a fitted effect of over 65% in size
# Target sequence (P08659 whole entry, looked up): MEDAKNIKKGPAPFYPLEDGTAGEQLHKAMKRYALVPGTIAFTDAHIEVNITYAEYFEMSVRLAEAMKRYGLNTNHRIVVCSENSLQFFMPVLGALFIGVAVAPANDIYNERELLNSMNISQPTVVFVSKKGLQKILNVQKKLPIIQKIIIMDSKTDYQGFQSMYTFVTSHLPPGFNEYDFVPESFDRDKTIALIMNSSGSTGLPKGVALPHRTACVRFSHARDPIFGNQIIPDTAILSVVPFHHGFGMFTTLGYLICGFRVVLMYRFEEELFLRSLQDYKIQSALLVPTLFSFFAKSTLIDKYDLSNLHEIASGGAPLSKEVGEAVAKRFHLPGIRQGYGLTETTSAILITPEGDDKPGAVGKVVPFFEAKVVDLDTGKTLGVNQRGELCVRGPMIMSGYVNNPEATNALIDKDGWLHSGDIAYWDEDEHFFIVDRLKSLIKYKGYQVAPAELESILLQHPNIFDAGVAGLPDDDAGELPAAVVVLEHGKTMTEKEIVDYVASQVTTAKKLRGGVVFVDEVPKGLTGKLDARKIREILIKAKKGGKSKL
#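 Inhibitors were tested against purified firefly luciferase in a biochemical, low-substrate format (both substrates at 10uM) and luminescence measured with a CCD imager.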
# NIH3T3 tox = kills NIH 3T3 cells. NIH 3T3 viability, CellTiter-Glo ATP luminescence, 48-72 h. Potency, µM (titrated, usually from 96.7 µM), without a hit: at the highest dose activity change, negative = cytotoxicity, usual class: inhibitors. actives 4.3% (n = 94,000). AID 1345082; also: nearly all actives have a fitted effect of over 55% in size
#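 Cells were seeded at 400 per well, treated with pin-transferred compound, and kept 48 or 72 hr at 37 °C before CellTiter-Glo addition and luminescence imaging of cellular ATP.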
# HEK293 tox = kills HEK 293 cells; HEK 293 viability, ATP luminescence (CellTiter-Glo), 48-72 h; Potency, µM (doses to about 115 µM), inactives show top-dose activity change, negative = cytotoxicity, hits mostly inhibitors; actives 6.6% (n = 94,000); also: nearly all actives have a fitted effect of over 60% in size
#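 HEK 293 cells seeded at 250 cells/well were exposed to compound for 48 or 72 hr at 37 degree Celsius. Viability taken as ATP content by CellTiter-Glo luminescence.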
# * marks the source's active call; other numbers are inactive results; i = inactive; ? = inconclusive; . = not tested or not shown; [ ] = remark or other dose. Rows were chosen to be rich in hits. Some 11% of all compounds tested hit in one or more screens of this group. Unless noted, calls follow the shape of the dose curve; as a rule, active = well fitted curve in the direction sought with a large enough effect; inconclusive = small, poorly fitted or top-dose-only effect, or another doubt; inactive = no such curve, though single readings can be large; an effect the other way counts as inactive or inconclusive. % is scaled to controls: 0 for no effect and ±100 for the full control effect; potency is read from the fitted curve at half-maximal effect.
SMILES,hNpr1 antagonist,Luciferase inh,NIH3T3 tox,HEK293 tox
Cc1noc(C)c1-c1cc(-c2ccncc2)cn2cncc12,2.3%[70.6 µM],i,?,?
CC(C)c1nc2c(c(-c3ccc(O)cc3)n1)CCN(Cc1ccc(C(F)(F)F)cc1)CC2,5.3%,i,39.8µM*,35.5µM*
Cc1nc(-c2ccc(Cl)cc2)n(Cc2ccc(F)cc2F)c(=O)c1CCO,0.9%,i,?,35.5µM*
COc1cc(F)cc(-c2ncc3c(n2)OCCN(c2cccc(C(F)(F)F)c2)C3=O)c1,-9.4%[70.6 µM],3.16µM*,?,-14.5%[172 µM]
O=C1CCN(S(=O)(=O)c2ccccc2)CCCN(Cc2cccc3[nH]ccc23)CCN1,0.4%,i,-19.3%,?
O=C(c1ccccc1)N1CCCC(n2cc(-c3nc(-c4ccccc4)no3)nn2)C1 (centres undefined),12.6µM*,?,?,?
COc1ccc(C(=O)NCCn2ccn3nc(-c4cccc(OC)c4)cc3c2=O)cc1,-23.9%,i,?,?
CC1=C[C@@H](CNCc2cccnc2)[C@H](C(C)C)C[C@H]1Cc1nnc(-c2ccccc2F)o1,-10.5%[70.6 µM],i,-24.8%[138 µM],?
Cc1ccc(C(=O)N2CCCC(n3cc(-c4nc(-c5ccccc5)no4)nn3)C2)s1 (centres undefined),10µM*,?,?,?
Fc1ccc(CN2CC[C@H](c3nc4ccccc4s3)C2)cc1F,-5.7%[70.6 µM],44.7µM*,?,100µM*
O=C(c1ccsc1)N1CC(Oc2ccc(-c3nc(-c4ccccc4)no3)cc2)C1,1.7%,28.2µM*,-4.6%,-29.6%
O=C(C1CCCN1C(=O)c1ccc(F)cc1)N1CCC(N2CCOCC2=O)CC1 (centres undefined),.,.,-7.9%,-12.1%
COc1ccc2nc([C@H]3CCN(Cc4cccnc4)C3)[nH]c2c1,2.2%[70.6 µM],70.8µM*,-16.7%[174 µM],-0.5%[172 µM]
COc1ccc(Cl)cc1S(=O)(=O)N1CCC(n2cnnc2-c2ccccc2)CC1,-3.3%,i,?,-15.9%
O=C(CCC1CCCN(S(=O)(=O)c2ccccc2F)C1)NC1CCCCC1 (centres undefined),?,i,-25.2%,31.6µM*
CCOC(=O)[C@@H]1CN(C(=O)COc2ccccc2)[C@H]2c3ccc(OC)cc3O[C@@H]12,.,.,?,-9.7%
COc1ccc(-c2ccccc2C(=O)NCc2cccnc2)nn1,.,.,-5.0%[138 µM],0.2%[172 µM]
COc1cc(NC(=S)N[C@H]2CO[C@H]3[C@@H]2OC[C@@H]3n2nnnc2Oc2cccc(N3CCOCC3)c2)cc(OC)c1,4.5%,i,-23.8%,-26.9%
O=c1n(-c2ccc(F)cc2F)nc2n1CCN(Cc1ccccc1)C2,26.0%,?,6.31µM*,3.16µM*
Cc1cccc(OCC(=O)N2CCCN(c3cc(-c4ccc(Cl)cc4)[nH]n3)CC2)c1,?,i,25.1µM*,?
Cc1cccc(NC(=O)Cn2ccn3nc(-c4ccccc4)c(CO)c3c2=O)c1C,0.0%,i,?,89.1µM*
COc1ccccc1-c1cc2c(ccn2CC2CCN([S+](C)(=O)[O-])CC2)c(N2CCOCC2)n1,-5.5%,i,?,?
COCC(=O)NC1CCN(c2nccc(Nc3ccc(C)cc3)n2)CC1,.,.,35.5µM*,?
O=C(Nc1ccc(-c2nnc3n2CCCC3)cc1)c1ccccc1F,-0.5%,i,2.4%,1.7%
O=C1c2cnc(-c3ccsc3)nc2OCCN1c1cccc(C(F)(F)F)c1,?,63.1µM*,112µM*,100µM*
Cc1ccc(C)c(CNC(=O)[C@@H]2CN(S(C)(=O)=O)C[C@H]2c2ccncc2)c1,.,.,-23.0%,-5.3%
CC1(C)[C@H](Cc2cc(CCO)on2)C[C@@H]1NCc1ccccn1,0.0%[70.6 µM],i,-12.9%[138 µM],2.8%[172 µM]
CC(=O)Nc1ccc(CN[C@@H]2CO[C@H](CNC(=O)NC(C)C)[C@H]2O)cc1,0.5%[70.6 µM],i,-8.5%[138 µM],-10.8%[172 µM]
COc1ccc(CNC(=O)[C@@H](C)C2CC[C@@]3(C)CC[C@H](NC(=O)COc4ccccc4)[C@@H](C)[C@@H]3[C@H]2O)cc1 (some centres undefined),?,i,31.6µM*,22.4µM*

# High-throughput results as filed in PubChem.
